KCNH2 3.1 inh – KCNH2 3.1 (human) potassium channel inhibition; U2OS KCNH2 3.1, thallium flux FluxOr; active compounds read low; activity change, % (tested at about 1.8 µM); hit rate 0.95% among 340,000;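 active = maximum activity change below -70%; inconclusive = maximum activity change from -70% to -50%; inactive = maximum activity change above -50%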;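 note: thallium influx rate constant from kinetic fluorescence after stimulation buffer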
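Normalized rate constant (relative to positive and negative DMSO controls) derived from a 2 min kinetic fluorescence read after stimulation; U2OS cells expressing the 3.1 isoform via virus at 1.77 x 10^8 /mL.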
Luc counter – blocks Kinase-Glo luciferase, a counter-screen artifact; hit rate 0.28% among 200,000; Potency, µM (titrated, usually from 38.3 µM), without a hit: at the highest dose activity change, negative = inhibition, actives largely listed as inhibitors; Kinase-Glo luciferase, ATP luminescence, 8 min; Q27757; active = well fitted inhibition curve with a large enough effect; inconclusive = small, poorly fitted or top-dose-only effect; note: potency is the fitted concentration of half-maximal effect; nearly all actives have a fitted effect of over 60% in size
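Compound is pinned into ATP-containing buffer (10 uM ATP, imidazole pH 7.2, 7 mM MgCl2). Kinase-Glo luciferase reagent is then added. Light output is recorded following an 8-min room-temperature incubation.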
hERG WT inh – blocks the wildtype human KCNH2 potassium channel. U2OS, BacMam KCNH2, thallium flux FluxOr; active compounds read low. hit rate 0.37% among 340,000. AID 720551. Q12809. activity change, % at 1.84 µM;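 active = maximum activity change below -70%; inconclusive = maximum activity change between -70% and -50%; inactive = maximum activity change above -50%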
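U2OS cells transduced with wild-type KCNH2 virus are loaded with FluxOr dye for 45 min, and thallium flux is measured in kinetic reads before and after stimulation buffer. Rate constants are normalized to DMSO controls.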
* = called active by the depositor; u = inconclusive; x = not tested or not shown; [ ] = remark or other dose. An excerpt weighted towards active compounds, which were near 1.2% of everything screened. % is set by controls: 0 for no effect and ±100 for the full control effect.

SMILES	KCNH2 3.1 inh	Luc counter	hERG WT inh
CN(c1ccccc1)S(=O)(=O)c1ccc(Cl)c(C(=O)NC2=NCCS2)c1	2	3%	31
O=C(CCc1ccccc1)N[C@@H]1c2ccccc2CC[C@H]1OCc1ccccc1	-8	x	14
Cc1cccc(-c2nn(-c3ccccc3)cc2C(=O)N2CCN(C3CCS(=O)(=O)C3)CC2)c1 (configuration not stated)	-1	x	13
S=C(NCCCN1CCOCC1)N1CCN(c2nc(-c3ccccc3)cs2)CC1	-5	3%	16
CCN1CCN(C(=O)Nc2cccc(C(F)(F)F)c2)CC1	-79*	-3%	5
O=C(C[n+]1cc(Br)cc(Br)c1)c1cccc([N+](=O)[O-])c1	-80*	-17%	-9
COc1ccccc1CN1CCC(CNS(=O)(=O)c2cc(-c3cc(C)no3)ccc2OC)CC1	-7	x	33
Clc1cccc(CN2C3=NCCCN3c3ccccc32)c1	u	x	89
O=C(CCOc1ccccc1)Nc1ccnn1C1CCN(Cc2ccc(F)cc2)CC1	-24	x	13
COc1cc2c(cc1OC)CN(C(=O)Cc1c(F)cccc1Cl)CC2	9	x	-1
CCCCCCCCOC(=O)c1c(CSC(=N)N)n(C)c2cc(Br)c(OC(C)=O)cc12	-102*	x	-95*
O=C(Nc1ncn[nH]1)c1ccc(Cl)c(Cl)c1	-1	x	-10
COc1cc2oc3ccccc3c2cc1N(CC(=O)N(C)C)S(=O)(=O)c1ccc(C)cc1	x	-5%	7
Cc1ccc2cc(/C=N/Nc3nc4ccccc4[nH]3)c(Cl)nc2c1	0	6.3µM*	7
O=C(Nc1cccc(F)c1)C1CCCCC1	6	x	5
CN(C1CCCCC1)S(=O)(=O)c1cccc(C(=O)OCC(=O)NC2CCCc3ccccc32)c1 (configuration not stated)	-92*	1%	53
COc1c(C)cc(S(=O)(=O)N2CCCC2)c(C)c1C	-13	-2%	1
Cc1ccc(CNCCCSc2ncccn2)cc1	5	x	0
Cc1cc2n(n1)C(c1sccc1C)Nc1ccccc1-2 (configuration not stated)	1	-3%	-6
Clc1nnc(NC2CCCCC2)c(Cl)c1Cl	-77*	x	11
c1ccc2nc(-c3nc4ccccc4[nH]3)ccc2c1	-4	8.9µM*	2
Oc1ccc(N=Nc2ccc3c(c2)OCCO3)c2cccnc12	8	-13%	2
Cc1nc2cc(NCc3nc4ccccc4n3Cc3ccccc3)ccc2n1C	-49	10µM*	18
CCCCCCSc1ccc(-c2nc3ccc(Cl)cn3c2NCCCC)cc1OC	4	x	-2
CC(C)[C@H](NC(=O)C1CCN(S(=O)(=O)c2ccc(F)cc2)CC1)C(=O)NCc1ccncc1	15	x	4
SMILES	KCNH2 3.1 inh	Luc counter	hERG WT inh
Cc1cccc(C(=O)Nc2nnc(-c3ccc(C(C)(C)C)cc3)s2)c1	-89*	-5%	-3
COc1ccc(C)cc1NC(=O)c1sc2ncnc(N3CCN(c4ccccn4)CC3)c2c1C	u	x	-5
O=C(Nc1ccnn1C1CCN(CC2CC=CCC2)CC1)c1ccccc1Cl (configuration not stated)	-79*	x	23
CC(NC(=O)C(=O)NCCc1c[nH]c2ccccc12)c1ccccc1 (configuration not stated)	3	x	-5
S=c1nc(-c2csc3c2CCCC3)[nH][nH]1	-3	0%	4
CCN1C(=O)[C@H]2[C@@H](c3ccc(C)cc3)N[C@]3(CCCN(Cc4ccc(F)cc4)C3=O)[C@H]2C1=O	-4	x	2
CCCSc1cc(N2CCCC2)nc(-c2ccccc2)n1	6	1%	3
COCCN(CC(=O)Nc1ccccc1C(F)(F)F)C(=O)/C=C/c1ccc2ccccc2n1	2	x	-20
CC(C)Cn1c(N)c(C(=O)CSc2nc3ccccc3n2C)c(=O)n(C)c1=O	-15	0%	22
CC1CCN(CCOCCOc2ccc(Br)cc2Cl)CC1	u	0%	0
Cc1cccc(NC(=O)c2onc3c2CCCC3)c1C	6	-12%	-5
CCN1CCc2c(sc(NC(=O)Nc3ccc(Cl)c(Cl)c3)c2C(N)=O)C1	-119*	-1%	-133*
Cc1ccc(S(=O)(=O)N2CCCCC2C)cc1[N+](=O)[O-] (configuration not stated)	-9	x	-5
COc1cccc(-c2cn3nc(C)c(C)nc3n2)c1	-9	11µM*	0
CC(C)c1ccc(OCc2ccc(C(=O)N3CCN(c4ccccn4)CC3)cc2)cc1	-72*	-3%	-15

From PubChem BioAssay
